Test results as given in PubChem BioAssay (Tox21).
Where “and” joins values, the source holds several entries; their conditions need not be identical. Identical values can stand only once. Inconclusive results are not listed. Where a call stands in place of a potency, no number is given. More than one record can exist for a structure, and the calls need not agree. Calls of active or inactive are those of the source. The call rests on the fitted dose curve; in most records, active means well fitted curve in the direction sought with a large enough effect in the repeat runs; inconclusive means weak or mixed curves; inactive means no such curve, though single readings can be large; an effect the other way counts as inactive or inconclusive.

Experiments:
[1] = A CellTox Green Cytotoxicity Assay to monitor cytotoxicity in HEK293 cells - 40 hour (AID 1224871); further: nearly all actives have a fitted effect of over 45% in size; further: potency means the concentration at half of the fitted maximal effect
Summary of the method: (§1)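 Real-time, in one plate: 600 HEK293 cells/well with dead-cell DNA dye, pinned compound after 5 h, 37 C incubation over 40 h; viable cells give no appreciable fluorescence.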

[2] = qHTS RealTime-Glo MT Cell Viability Assay in HEK293 cells - 16 hour (AID 1224872); further: nearly all actives have a fitted effect of over 50% in size; further: potency means the concentration at half of the fitted maximal effect
Summary of the method: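 Reads taken at 0, 8, 16, 24, 32 and 40 h from the same wells. HEK293 cells (600/well) carried RealTime-Glo reagents from seeding, with compound added after a 5 h settle at 37 C.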

[3] = qHTS RealTime-Glo MT Cell Viability Assay in HepG2 cells - 8 hour (AID 1224873); further: nearly all actives have a fitted effect of over 55% in size; further: potency means the concentration at half of the fitted maximal effect
Summary of the method: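 HepG2 cells mixed with RealTime-Glo MT reagents (NanoLuc plus cell-permeant prosubstrate) were seeded at 600 cells/well, incubated 5 h at 37 C/5% CO2, then pinned with compounds in DMSO; nonlytic luminescence tracked viability during 40 h treatment.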

[4] = A CellTox Green Cytotoxicity Assay to monitor cytotoxicity in HEK293 cells - 24 hour (AID 1224875); further: nearly all actives have a fitted effect of over 45% in size; further: potency means the concentration at half of the fitted maximal effect
Summary of the method: as §1

[5] = A CellTox Green Cytotoxicity Assay to monitor cytotoxicity in HepG2 cells - 16 hour (AID 1224876); further: nearly all actives have a fitted effect of over 45% in size; further: potency means the concentration at half of the fitted maximal effect
Summary of the method: (§2)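 Cytotoxicity was tracked as dead-cell DNA fluorescence in HepG2 cells treated with test compounds at 37 C; each time-point value comes from one kinetic series spanning 0, 8, 16, 24, 32 and 40 h.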

[6] = qHTS RealTime-Glo MT Cell Viability Assay in HepG2 cells - 32 hour (AID 1224877); further: nearly all actives have a fitted effect of over 55% in size; further: potency means the concentration at half of the fitted maximal effect
Summary of the method: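 HepG2 suspension premixed with RealTime-Glo reagents is plated at 600 cells per well and left 5 h at 37 C/5% CO2. Compounds in DMSO then go in, and bioluminescence reflecting viable cell number is recorded over 40 h.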

[7] = A CellTox Green Cytotoxicity Assay to monitor cytotoxicity in HepG2 cells - 24 hour (AID 1224878); further: nearly all actives have a fitted effect of over 45% in size; further: potency means the concentration at half of the fitted maximal effect
Summary of the method: as §2

[8] = A CellTox Green Cytotoxicity Assay to monitor cytotoxicity in HepG2 cells - 40 hour (AID 1224879); further: nearly all actives have a fitted effect of over 40% in size; further: potency means the concentration at half of the fitted maximal effect
Summary of the method: as §2

[9] = qHTS RealTime-Glo MT Cell Viability Assay in HEK293 cells - 40 hour (AID 1224874); settings: RealTime-Glo luminescence; max response: stronger effect = lower value; further: nearly all actives have a fitted effect of over 50% in size; further: potency means the concentration at half of the fitted maximal effect
Summary of the method: (§3)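 Kinetic, non-lysing viability readout. Seed HEK293 (600/well) with reagent, incubate 5 h at 37 C/5% CO2, pin 23 nL compound in DMSO, incubate at 37 C, read luminescence at 0, 8, 16, 24, 32, 40 h.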

[10] = qHTS RealTime-Glo MT Cell Viability Assay in HEK293 cells - 0 hour (AID 1224880)
Summary of the method: as §3

Row | SMILES | Potency [1] | Potency [2] | Potency [3] | Potency [4] | Potency [5] | Potency [6] | Potency [7] | Potency [8] | Potency [9] | Potency [10] | max response [9]
1 | O=C(NO)C1(NS(=O)(=O)c2ccc(Oc3ccc(F)cc3)cc2)CCOCC1 | inactive | inactive | inactive | inactive | inactive | inactive | inactive | inactive | – | – | –
2 | CCc1cc(Cc2cc(CC)c(N)c(CC)c2)cc(CC)c1N | inactive | 24.5 µM (active) | inactive | inactive | inactive | inactive | inactive | – | – | – | –
3 | CCc1cc(Cc2cc(CC)cc(C(C)(C)C)c2O)c(O)c(C(C)(C)C)c1 | 54.9 µM (active) | 13.8 µM (active) | 49 µM (active) | – | – | 49 µM (active) | – | – | 21.9 µM (active) | inactive | –
4 | CO[Si](CCCNc1ccccc1)(OC)OC | inactive | inactive | inactive | inactive | – | inactive | inactive | inactive | – | inactive | 16.6% (inactive)
5 | CC(C)(C)c1ccc(C(=O)CCCN2CCC(OC(c3ccccc3)c3ccccc3)CC2)cc1 | 23.9 µM (active) | 8.49 µM (active) | 19 µM (active) | 21.3 µM (active) | – | 19 µM (active) | 23.9 µM (active) | 19 µM (active) | 9.52 µM (active) | inactive | –
6 | CCCC(C)c1ccccc1O (centres undefined) | 49 µM (active) | inactive | inactive | – | – | inactive | – | – | – | inactive | -11.1% (inactive)
7 | CCC(CN)=C(c1ccccc1)c1ccccc1 | inactive | inactive | inactive | inactive | inactive | inactive | inactive | – | – | – | –
8 | C=CC(=O)OCC(CO)(COCC(COC(=O)C=C)(COC(=O)C=C)COC(=O)C=C)COC(=O)C=C | 27.2 µM (active) | 3.05 µM (active) | 3.42 µM (active) | 54.3 µM (active) | – | 3.84 µM (active) | 48.4 µM (active) | 15.3 µM (active) | 2.42 µM (active) | inactive | –
9 | O=C1C=CC(=O)N1 | 17.8 µM (active) | 15.9 µM (active) | 44.8 µM (active) | 20 µM (active) | – | 22.5 µM (active) | 20 µM (active) | 17.8 µM (active) | 11.3 µM (active) | inactive | –
10 | Cc1ccc(O)c(C(C)(C)C)c1 | 43.6 µM (active) | inactive | inactive | 48.9 µM (active) | – | inactive | 43.6 µM (active) and 34.7 µM (active) | 43.6 µM (active) and 34.7 µM (active) | – | inactive | -17.7% (inactive) and -1.19% (inactive)
11 | CC(C)(C)C(=O)OCOC(=O)C1N2C(=O)CC2S(=O)(=O)C1(C)C (centres undefined) | inactive | inactive | inactive | inactive | – | inactive | – | inactive | – | inactive | 5.75% (inactive)
12 | Oc1ccc2cc(SSc3ccc4cc(O)ccc4c3)ccc2c1 | 49 µM (active) and 24.5 µM (active) | 49 µM (active) | inactive | – | inactive | inactive | inactive | inactive and 21.9 µM (active) | 55 µM (active) | inactive | –
13 | CCCN(CCC)c1c([N+](=O)[O-])cc(C(F)(F)F)c(N)c1[N+](=O)[O-] | 54.8 µM (active) | 12.3 µM (active) | 48.9 µM (active) | 54.8 µM (active) | – | 48.9 µM (active) | – | 54.8 µM (active) | 19.4 µM (active) | inactive | –
14 | COc1cccc(N)c1 | inactive | inactive | inactive | inactive | inactive | inactive | inactive | inactive | – | inactive | -1.08% (inactive)
15 | O=C(Nc1cccc(Cl)c1)OCC#CCCl | 43.6 µM (active) | 54.9 µM (active) | 43.6 µM (active) | inactive | inactive | 43.6 µM (active) | – | – | 49 µM (active) | inactive | –
16 | Cc1cccc(N(C)C(=S)Oc2ccc3c(c2)C2CCC3C2)c1 (centres undefined) | inactive | inactive | inactive | inactive | – | inactive | inactive | inactive | – | inactive | -13.2% (inactive)
17 | OC1(c2ccc(Cl)c(C(F)(F)F)c2)CCN(CCCC(c2ccc(F)cc2)c2ccc(F)cc2)CC1 | 21.3 µM (active) | 9.52 µM (active) | 21.3 µM (active) | 23.9 µM (active) | 10.7 µM (active) | 8.49 µM (active) | 9.52 µM (active) | 6.74 µM (active) | 9.52 µM (active) | inactive | –
18 | Clc1ccccc1C(c1ccccc1)(c1ccccc1)n1ccnc1 | 43.6 µM (active) and inactive | 27.5 µM (active) | 27.5 µM (active) and inactive | – | 38.9 µM (active) and inactive | 24.5 µM (active) and inactive | 21.9 µM (active) and inactive | 21.9 µM (active) and inactive | 19.5 µM (active) and 6.74 µM (active) | inactive | –
19 | N#CC1(c2ccc(F)cc2)CCC(=O)CC1 | inactive | inactive | inactive | inactive | inactive | inactive | inactive | inactive | – | inactive | 6.72% (inactive)
20 | CCCC/C=C/CCCCO | inactive | inactive | inactive | inactive | inactive | inactive | inactive | inactive | – | inactive | –
